Reference: PubChem BioAssay
The source made the active and inactive calls.

Assays:
[1] = tested on: Plasmodium falciparum Sir2 (PF13_0152, Sir2A); assay: pfSir2 binders on small-molecule microarrays, primary screen, biochemical, small-molecule microarray, 635 nm fluorescence (AID 1098); conditions: small-molecule microarray binding, fluorescence 635 nm; higher = more signal;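 further: score merges spot fluorescence intensity with its signal-to-noise ratio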
[2] = small-molecule microarray binders of probe aDKK1, primary screen, biochemical, biotinylated probe, 635/667 nm fluorescence (AID 1099); conditions: higher = more signal;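 further: score merges 667nm spot fluorescence with signal to noise across triplicate slides; reference of the scale not given here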
[3] = small-molecule microarray binders of probe aCHRDL2, primary screen, biochemical, biotinylated probe, 635/667 nm fluorescence (AID 1100); conditions: higher = more signal
[4] = splicing luciferase reporter signal modulators, primary screen, spliceosome inhibition project, cell-based, HEK293, splice +/- reporter (AID 1101); conditions: luminescence, 24 h, higher = more signal, called active from +8 up or from −8 down;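 further: HEK293 cells carrying a splicing-competent luciferase reporter gene; test concentration not given here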
[5] = target: Fibroblast growth factor 10 (Homo sapiens) (UniProt O15520); assay: FGF10 binders on small-molecule microarrays, primary screen, biochemical, small-molecule microarray, 635 nm fluorescence (AID 1102); conditions: FGF10 binding, fluorescence 635 nm, higher = more signal
Sequence of Fibroblast growth factor 10 (Homo sapiens) (O15520 whole entry, looked up): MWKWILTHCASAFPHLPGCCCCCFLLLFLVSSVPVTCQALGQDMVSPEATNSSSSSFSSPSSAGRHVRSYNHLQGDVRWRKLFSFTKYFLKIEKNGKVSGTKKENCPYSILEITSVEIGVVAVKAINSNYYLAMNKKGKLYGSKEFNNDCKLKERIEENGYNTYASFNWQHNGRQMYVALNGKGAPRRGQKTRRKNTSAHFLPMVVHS

[6] = tested on: glycogen synthase kinase-3 (GSK3A per assay name; protocol says GSK3B); assay: GSK3 binders on small-molecule microarrays, primary screen, biochemical, small-molecule microarray, 635 nm fluorescence, GSK3A (AID 1103); conditions: small-molecule microarray binding, fluorescence 635 nm; higher = more signal; further: the record names both GSK3A and GSK3B
[7] = target: Epidermal growth factor receptor (Homo sapiens) (UniProt P00533); assay: EGFR binders on small-molecule microarrays, primary screen, biochemical, small-molecule microarray, 635 nm fluorescence (AID 1104); conditions: EGFR binding, higher = more signal;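 further: score merges 667 nm emission intensity with spot signal to noise over triplicate slides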
Sequence of Epidermal growth factor receptor (Homo sapiens) (P00533 whole entry, looked up): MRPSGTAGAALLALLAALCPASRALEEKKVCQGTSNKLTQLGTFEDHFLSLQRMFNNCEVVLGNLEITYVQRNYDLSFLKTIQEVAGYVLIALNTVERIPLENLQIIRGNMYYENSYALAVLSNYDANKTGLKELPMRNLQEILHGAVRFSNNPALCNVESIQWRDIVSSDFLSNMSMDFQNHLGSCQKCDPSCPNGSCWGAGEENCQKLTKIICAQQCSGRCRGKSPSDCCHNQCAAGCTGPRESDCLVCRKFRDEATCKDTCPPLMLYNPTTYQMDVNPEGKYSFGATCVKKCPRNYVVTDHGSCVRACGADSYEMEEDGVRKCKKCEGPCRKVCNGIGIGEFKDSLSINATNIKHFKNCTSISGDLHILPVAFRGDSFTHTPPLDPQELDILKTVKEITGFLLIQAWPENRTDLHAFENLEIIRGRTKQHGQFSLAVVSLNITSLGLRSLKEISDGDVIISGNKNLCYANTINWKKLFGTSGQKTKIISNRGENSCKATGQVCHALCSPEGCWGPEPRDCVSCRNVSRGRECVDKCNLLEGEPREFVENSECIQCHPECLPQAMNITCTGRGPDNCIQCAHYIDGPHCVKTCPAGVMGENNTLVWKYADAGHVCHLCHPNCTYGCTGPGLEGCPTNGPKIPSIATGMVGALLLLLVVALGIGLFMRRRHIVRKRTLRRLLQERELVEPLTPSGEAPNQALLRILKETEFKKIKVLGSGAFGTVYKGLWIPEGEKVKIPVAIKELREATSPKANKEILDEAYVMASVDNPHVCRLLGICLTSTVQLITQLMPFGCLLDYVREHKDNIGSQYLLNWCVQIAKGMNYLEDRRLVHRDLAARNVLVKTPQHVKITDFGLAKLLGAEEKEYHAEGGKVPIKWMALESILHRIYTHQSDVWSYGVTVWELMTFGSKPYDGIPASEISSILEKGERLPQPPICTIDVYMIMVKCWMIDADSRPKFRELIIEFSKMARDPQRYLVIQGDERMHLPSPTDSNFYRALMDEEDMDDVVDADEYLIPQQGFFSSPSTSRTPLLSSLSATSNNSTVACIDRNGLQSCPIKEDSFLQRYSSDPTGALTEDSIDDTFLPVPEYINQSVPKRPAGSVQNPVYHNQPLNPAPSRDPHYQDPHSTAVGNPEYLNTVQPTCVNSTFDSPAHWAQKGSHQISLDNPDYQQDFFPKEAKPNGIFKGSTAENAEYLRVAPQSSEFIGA

[8] = target: Follistatin-related protein 3 (Homo sapiens) (UniProt O95633); assay: FSTL3 binders on small-molecule microarrays, primary screen, biochemical, small-molecule microarray, 635 nm fluorescence (AID 1105); conditions: FSTL3 binding, higher = more signal;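 further: score merges emission near 667 nm and signal to noise per printed spot across three slides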
Sequence of Follistatin-related protein 3 (Homo sapiens) (O95633 whole entry, looked up): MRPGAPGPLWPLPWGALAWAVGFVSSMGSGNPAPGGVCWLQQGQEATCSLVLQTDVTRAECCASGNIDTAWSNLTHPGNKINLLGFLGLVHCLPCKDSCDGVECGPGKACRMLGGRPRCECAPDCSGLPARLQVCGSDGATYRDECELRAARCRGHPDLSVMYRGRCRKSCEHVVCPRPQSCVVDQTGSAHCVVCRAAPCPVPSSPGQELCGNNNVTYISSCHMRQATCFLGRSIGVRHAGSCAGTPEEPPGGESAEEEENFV

[9] = target: Dickkopf-related protein 1 (Homo sapiens) (UniProt O94907); assay: DKK1 binders on small-molecule microarrays, primary screen, biochemical, small-molecule microarray, 635 nm fluorescence scan (AID 1106); conditions: DKK1 binding, higher = more signal;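 further: score merges emission near 667 nm with signal to noise over three replicate slides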
Sequence of Dickkopf-related protein 1 (Homo sapiens) (O94907 whole entry, looked up): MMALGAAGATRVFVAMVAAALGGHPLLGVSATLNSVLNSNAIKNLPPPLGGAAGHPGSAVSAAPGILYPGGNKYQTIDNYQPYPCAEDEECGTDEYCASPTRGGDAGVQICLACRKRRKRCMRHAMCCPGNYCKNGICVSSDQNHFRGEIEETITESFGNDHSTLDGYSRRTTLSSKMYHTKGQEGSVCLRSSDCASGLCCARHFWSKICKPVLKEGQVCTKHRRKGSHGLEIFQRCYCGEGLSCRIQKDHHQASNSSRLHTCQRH

[10] = tested on: Inhibin beta A chain (activin A); assay: INHBA (activin A) binders on microarrays, primary screen, biochemical, small-molecule microarray, 635 nm fluorescence scan (AID 1107); conditions: small-molecule microarray binding, higher = more signal;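 further: mouse activin A protein probed at 4.33 µg/mL on printed slides; score merges bound-protein fluorescence near 667 nm with spot signal-to-noise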

| Compound | composite z-score [1] | composite z-score [2] | composite z-score [3] | z-score [4] | composite z-score [5] | composite z-score [6] | composite z-score [7] | composite z-score [8] | composite z-score [9] | composite z-score [10] |
| --- | --- | --- | --- | --- | --- | --- | --- | --- | --- | --- |
| C=CCOC(=O)[C@@H]1[C@H]2C(=O)O[C@H](c3ccccc3)[C@H](c3ccccc3)N2[C@H](c2ccc(OCCOC(=O)[C@@H]3C[C@@H]4C(=O)N[C@@H](CC(C)C)C(=O)N4[C@@H]3c3ccc(O)cc3)cc2)[C@@]12C(=O)Nc1ccc(I)cc12 | 1.03 | -0.228 | -0.355 | -0.771 (inactive) | 1.37 | 1.28 | 0.817 | 1.42 | 1.14 | 0.79 |
| CCCC1(C(=O)OC)C=C2C(=C(C(C)C)C(=O)C2C)CN1 (stereo not given) | -0.129 | 0.759 | 0.813 | 1.44 (inactive) | -0.474 | -1.63 | -0.648 | -0.911 | -0.724 | 1.17 |
| COc1cc(Cc2cc3c(c(CCc4ccccc4)n2)[Si](C(C)C)(C(C)C)O[C@H]3c2ccccc2)cc(OC)c1OC | 1.05 | 0.0709 | 0.366 | -1.06 (inactive) | -0.507 | -1.04 | -0.4 | -0.617 | -0.308 | 0.87 |
| [N-]=[N+]=NCc1ccccc1C[C@@]1(C(=O)NCCN2CCOCC2)N=C(c2ccc(OCCCO)cc2)O[C@@H]1c1ccccc1 | 0.365 | 0.809 | 0.996 | 0.995 (inactive) | 0.486 | -0.0659 | -0.883 | -0.192 | -0.342 | 0.293 |
| COCCCNC(=O)[C@@]1(Cc2ccccc2I)c2ccccc2C(=O)N(Cc2ccccc2OC)[C@H]1c1ccc(CO)cc1 | -0.347 | -0.302 | 0.941 | 0.932 (inactive) | -0.0058 | -0.116 | -0.824 | -0.557 | -1.51 | -1.43 |
| [N-]=[N+]=NCc1ccccc1[C@H]1OC(c2ccc(OCCCO)cc2)=N[C@@]1(CCS(=O)(=O)c1ccccc1)C(=O)NCCN1CCOCC1 | 1.51 | 0.667 | 1.12 | -0.757 (inactive) | 1.38 | 0.844 | 0.135 | 0.698 | 0.0689 | 0.914 |
| C=CC[C@H](O)c1ccc(O)c2ccccc12 | 0.623 | -0.196 | -0.0155 | -1.26 (inactive) | 1.1 | 1.01 | 1.04 | 1.42 | 1.34 | 1.21 |
| O=C1O[C@H](c2ccccc2)[C@H](c2ccccc2)N2[C@H]1[C@@H](C(=O)N1CCCCCCC1)[C@]1(C(=O)Nc3ccc(C#CCCO)cc31)[C@H]2c1ccc(O)cc1 | 2.11 | 2.97 | 1.72 | -0.547 (inactive) | 1.67 | 1.47 | 1.99 | 1.74 | 2.7 | 1.96 |
| COC(=O)C(CC#Cc1ccc2c(c1)[C@]1(C(=O)N2)[C@H](C(=O)N2CCN(c3ncccn3)CC2)[C@H]2C(=O)O[C@H](c3ccccc3)[C@H](c3ccccc3)N2[C@@H]1c1ccc(O)cc1)C(=O)OC | 1.57 | 2.26 | 1.34 | -0.0485 (inactive) | 1.09 | 1.37 | 1.18 | 1.47 | 0.856 | 1.59 |
| COc1ccc(C(O)C2C=CC3C(=O)N(c4ccccc4)C(=O)C3N2Nc2ccccc2F)c2ccccc12 (stereo not given) | 0.85 | 1.59 | 1.4 | -0.038 (inactive) | 1.04 | 1.32 | 0.531 | 1.36 | -0.265 | 1.02 |
| C=CCOC(=O)[C@H]1[C@@H]2C(=O)O[C@@H](c3ccccc3)[C@@H](c3ccccc3)N2[C@@H](c2ccc(OCCOC(=O)[C@H]3C[C@H]4C(=O)NCC(=O)N4[C@H]3c3ccc(O)cc3)cc2)[C@]12C(=O)Nc1ccccc12 | 1.33 | 0.101 | 0.116 | 0.417 (inactive) | 1.28 | 1.3 | 0.756 | 1.23 | 0.974 | 0.511 |
| COc1ccc([Si](C)(C)[C@@H]2[C@@H](CC(=O)N3Cc4ccccc4C[C@H]3CO)O[C@]3(C(=O)N(Cc4ccc(I)cc4)c4ccccc43)[C@H]2C)cc1 | 0.458 | -0.128 | -0.357 | -1.36 (inactive) | 1.12 | 0.66 | 1.22 | 1.36 | 1.45 | 1.52 |
| C=CC[C@]1(C(=O)NCCN2CCOCC2)N=C(c2ccc(OCCCO)cc2)O[C@H]1c1ccccc1 | 1.52 | -0.0845 | 0.942 | -0.4 (inactive) | 0.3 | 0.866 | -0.0911 | 0.281 | 0.418 | 0.772 |
| O=C1O[C@H](c2ccccc2)[C@H](c2ccccc2)N2[C@H]1[C@@H](C(=O)N1CCN(c3ncccn3)CC1)[C@]1(C(=O)Nc3ccc(C#CC4(O)CCCCCC4)cc31)[C@H]2c1ccc(O)cc1 | 1.54 | 0.111 | -0.156 | -0.262 (inactive) | 0.989 | 1 | 0.241 | 0.764 | 0.185 | 0.0022 |
